Measured values from PubChem BioAssay AID602440 (Sanford-Burnham Center for Chemical Genomics, 2012).
About 2,300 (0.64%) of roughly 360,000 compounds were called active. Rule as the data show it: active = inhibition mostly above about 40% (no sharp cut-off); inactive = mostly below about 27%. What follows is part of a selection rich in actives, with near analogues and random picks from the rest.

target: Sentrin-specific protease 8 (Homo sapiens) (UniProt Q96LD8); assay: blockers of SENP8 deneddylase activity – biochemical, fluorescence, Nedd8 protein substrate, uHTS, primary screen (AID 602440); details: recombinant SENP8, Nedd8 substrate fluorescence; at 20 µM; active compounds read high
Sequence (Q96LD8 whole entry, looked up): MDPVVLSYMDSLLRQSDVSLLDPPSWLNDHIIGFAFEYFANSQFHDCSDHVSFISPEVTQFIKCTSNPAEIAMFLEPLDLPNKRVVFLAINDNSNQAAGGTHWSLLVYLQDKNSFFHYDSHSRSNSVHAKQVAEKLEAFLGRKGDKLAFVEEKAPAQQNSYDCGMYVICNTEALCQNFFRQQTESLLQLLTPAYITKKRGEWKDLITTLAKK

| SMILES | inhibition |
| --- | --- |
| CCN1N=C(c2ccccc2)CCC1=O | 8.8% (inactive) |
| CSc1ncc(C(=O)NCCCc2ccccc2)c(C)n1 | -24.7% (inactive) |
| CCc1cccc(C)c1NC(=O)COC(=O)CC1CCCC1 | 40.9% (active) |
| Nn1cnnc1N/N=C/c1cc([N+](=O)[O-])c(Cl)cc1Cl | 51.7% (active) |
| COc1ccc(C(=O)Oc2ccc(-c3nnco3)cc2)cc1S(=O)(=O)N1CCOCC1 | 20.2% (inactive) |
| CCOC(=O)CNC(=O)N1c2ccccc2Sc2ccccc21 | 47.5% (active) |
| CCC(C)NC(=O)c1ccc(NC(=O)CC2SC(N3CCCCC3)=NC2=O)cc1 (stereo not drawn) | 0.4% (inactive) |
| COc1cc(CN2CCCN(C)CC2)c([N+](=O)[O-])cc1OC | 11.8% (inactive) |
| FC(F)(F)c1cc(C(F)(F)F)c2ccc(N3CCN(c4ccccc4)CC3)nc2n1 | -2.9% (inactive) |
| COc1ccc(NS(=O)(=O)c2cc(NC(=O)CC(=O)c3ccc([N+](=O)[O-])cc3)ccc2C)cc1 | 6.3% (inactive) |
| Cc1c(NS(=O)(=O)c2cccc(C(=O)Nc3ccc(SC(F)F)cc3)c2)c(=O)n(-c2ccccc2)n1C | -1.9% (inactive) |
| COC(=O)C1=C(C(=O)OC)[C@@H]2N(C)c3ccccc3[C@@]23C[C@@H](C(=O)OC)N(C(=O)c2ccco2)C3=N1 | 3.7% (inactive) |
| O=C1NC(=O)C2C1C(c1ccc([N+](=O)[O-])cc1)=NN2Cc1ccccc1 (stereo not drawn) | -27.9% (inactive) |
| Cc1cccc(S(=O)(=O)N(C)C[C@H]2OCc3cnnn3CCCC(=O)N([C@@H](C)CO)C[C@H]2C)c1 | 14.1% (inactive) |
| Cc1ccnc(N2CCN(C(=O)CSc3nc4ccccc4nc3N3CCCCC3)CC2)c1 | -63.3% (inactive) |
| COc1cccc(N2C(=O)CC(N3CCc4ccccc4C3)C2=O)c1 (stereo not drawn) | 11.5% (inactive) |
| NC(=O)C1CCN(CC(O)CSc2ccc(F)cc2)CC1 (stereo not drawn) | 17% (inactive) |
| COC(=O)CNC(=O)c1ccc2c(c1)S(=O)(=O)c1ccccc1C2=O | 23.2% (inactive) |
| C/C(=N\Nc1ccccc1)c1cccs1 | -20.5% (inactive) |
| CC1CCN(c2ccc([N+](=O)[O-])c(SCCO)c2)CC1 | 40.3% (active) |
| Cc1cc([N+](=O)[O-])c(N2CCC[C@@H]2C(=O)O)c([N+](=O)[O-])c1 | 2.1% (inactive) |
| CC(=O)Nc1ccc(S(=O)(=O)N2CCC(NC(=O)c3ccccc3)CC2)cc1 | 9% (inactive) |

| SMILES | inhibition |
| --- | --- |
| N#Cc1cccc(NC(=O)c2cc(C3CCCCN3C(=O)CCc3ccccc3)on2)c1 (stereo not drawn) | 8.1% (inactive) |
| O=C(O)CN1C(=O)CC(Cc2ccccc2)C1=O (stereo not drawn) | 3.4% (inactive) |
| COc1ccc2c(c1)c(=Cc1ccc(N(C)C)cc1)c1cc(-c3ccccc3)[n+](C)n12 | -127% (inactive) |
| C[C@H](NC(=O)CC[C@H]1O[C@@H](n2ccc(=O)[nH]c2=O)[C@H](O)[C@@H]1O)c1cccc2ccccc12 | 20.1% (inactive) |
| CCc1ccccc1NC1c2ccccc2C(=O)N1c1cccnc1 (stereo not drawn) | 41% (active) |
| CN(C)C(=O)c1cccc(-c2cnc3c(NC=O)cc(-c4ccc(C(=O)N5CCOCC5)cc4)cn23)c1 | -177% (inactive) |
| COc1cccc(CCNC(=O)COc2cccc3c2OC(C)(C)C3)c1 | 20.6% (inactive) |
| Cn1nc(C(F)(F)F)c(C(=O)Nc2cccc(C(F)(F)F)c2)c1SCc1ccc(Cl)cc1 | 5.4% (inactive) |
| OCC1(Cc2ccccc2)CCN(Cc2cc3ccccc3o2)CC1 | 3.7% (inactive) |
| CCCN1C(=O)C(Cc2nc3ccccc3c(=O)n2-c2ccccc2)c2cc(C)ccc21 (stereo not drawn) | 12.4% (inactive) |
| O=C(CSc1ccc([N+](=O)[O-])cn1)Nc1ccc(N2CCOCC2)cc1 | 37.7% (inactive) |
| CCc1nnc(NC(=O)CCN(c2ccc(C)cc2)S(=O)(=O)c2ccccc2)s1 | 14.8% (inactive) |
| CC(C)[C@H](NC(=O)N1CC(=O)Nc2ccccc21)C(=O)N[C@@H](Cc1c[nH]c2ccccc12)C(=O)O | 57.9% (active) |
| CCc1ccccc1NC(=O)[C@@H]1CCC(=O)N1C1OC(=O)c2c1ccc(OC)c2OC (stereo partly drawn) | 58.1% (active) |
| CNC(=O)C[C@H]1C(=O)N(Cc2ccccc2)C[C@@H]1CSC | -6.3% (inactive) |
| Cn1c2c(c(=O)n(C)c1=O)C(c1ccc(O)cc1)Nc1ccccc1O2 (stereo not drawn) | 23% (inactive) |
| CCCCN1CC(C)(C)[C@H](CC(=O)Nc2ccc(Br)cc2)C1=O | 15.8% (inactive) |
| Cc1cc(F)ccc1NC(=S)NCCc1ccccc1 | 8% (inactive) |
| Cc1cc(C)cc(NC(=O)CCN2C(=O)c3ccccc3C2=O)c1 | 8.2% (inactive) |
| N#CC1(C#N)C(C(=O)C23CC4CC(CC(C4)C2)C3)C12CCOCC2 (stereo not drawn) | 2.5% (inactive) |
| O=C(c1ccccc1F)N(Cc1ccccc1)Cc1ccccc1 | 7.7% (inactive) |
| CONC(=O)c1cc(OCC(F)(F)F)ccc1OCC(F)(F)F | 21.1% (inactive) |

| SMILES | inhibition |
| --- | --- |
| Cc1noc(C)c1NC(=O)Nc1ccc2c(c1)C(=O)N([C@H](C)CO)C[C@H](C)[C@@H](CN(C)S(=O)(=O)c1cn(C)cn1)O2 | -6% (inactive) |
| CCCCOc1ccc(C(=O)NCC(=O)OCC(=O)N2CCN(S(=O)(=O)c3ccc(C)cc3C)CC2)cc1 | 7.7% (inactive) |
| CN(c1ccc(C(=O)N2CCc3ccccc3C2)cc1)S(C)(=O)=O | 43.9% (active) |
| CCCCN(CC(=O)NC(C)(C)C)C(=O)C(=O)Nc1ccc2c(c1)OCCO2 | 17% (inactive) |
| Cc1cc(NS(=O)(=O)c2ccccc2)no1 | 11.5% (inactive) |
| COC(=O)CCCC1=CC2=CC(=O)C(C)(OC(=O)c3cccs3)C(=O)C2=CN1CC(C)C (stereo not drawn) | 40.8% (active) |
| CCOC(=O)CNC(=O)CN1C(=O)CCSc2ccccc21 | 16.5% (inactive) |
| Cc1ccc(C(=O)Nc2c(-c3ccccc3)[nH][nH]c2=O)cc1 | 12.1% (inactive) |
| CCn1c(O)c(N=NC2=NC(=O)CS2)c2cc(C)ccc21 | 46.9% (active) |
| Cc1cc([N+](=O)[O-])c(NC2CCCCC2)c([N+](=O)[O-])c1 | 45.6% (active) |
| CN(CC(=O)Nc1ccc(F)cc1)C(=O)c1ccc(-c2ccc(Cl)cc2)o1 | -23.1% (inactive) |
| CCOC(=O)c1cc(NC(=O)SCC(=O)O)c(C)nc1C | -84.4% (inactive) |
| NC(=O)C1CC(=O)N(c2ccc(OCC(=O)NCc3ccccc3)cc2)C1 (stereo not drawn) | 5.3% (inactive) |
| C[C@@H](O)c1nc2ccccc2n1N | 19% (inactive) |
| CCCC1CCC(=NNC(=S)NCCc2ccccc2)CC1 (stereo not drawn) | 45.2% (active) |
| CCOC(=O)c1c(C)oc(C)c(C(=O)OCC)c1=O | 11.2% (inactive) |
| CC(C)(C)n1c(=O)[nH]c2c(c1=O)CCC2 | 16.6% (inactive) |
| CCOC(=O)C(CC)Sc1ncnc2c1nnn2-c1ccc(F)cc1 (stereo not drawn) | 40.3% (active) |
| COc1ccc(NC(=O)CSc2nncc(=O)n2N)cc1OC | 8% (inactive) |
| NC(=O)COC(=O)c1cc(S(=O)(=O)N2CCN(c3ccccc3)CC2)ccc1Cl | 14.7% (inactive) |
| O=C(c1cccnc1)N(c1cc2sc(=O)oc2c2ccccc12)S(=O)(=O)c1ccccc1 | 7.7% (inactive) |
| O=C(CN(C(=O)c1nsc(Cl)c1Cl)c1cccc(F)c1)NC1CCCC1 | 4.4% (inactive) |

| SMILES | inhibition |
| --- | --- |
| O=C(c1ccccc1)c1ccc(OC(=O)N2CCCC2)cc1 | 22.4% (inactive) |
| CCOC(=O)N1CCC(Nc2c(NCCCN3CCN(CC)CC3)c(=O)c2=O)CC1 | 20.5% (inactive) |
| CCCCC1=CC2=CC(=O)C(C)(OC(=O)CC)C(=O)C2=CN1CCCOC(C)C (stereo not drawn) | -190% (inactive) |
| CC1CCN(c2ccc3c(c2)S(=O)(=O)c2cc(C(=O)O)ccc2C3=O)CC1 | -15.6% (inactive) |
| COc1ccc2c(C(=O)c3ccc(C)cc3)n(CCC(N)=O)[n+]([O-])c2c1 | 2.6% (inactive) |
| Nc1nnn(CC(=O)N/N=C/c2ccccc2)n1 | -8.5% (inactive) |
| CCOc1ccc(S(=O)(=O)N2CCN=C2Cc2ccccc2)cc1C | 23.3% (inactive) |
| CCn1c(O)c(N=NC(=O)c2cccc(S(=O)(=O)N3CCCCC3)c2)c2ccccc21 | 28% (inactive) |
| Cn1c2ccc(F)cc2c2nnc(NN)nc21 | 49.2% (active) |
| CC(NC(=O)C1CCC(CNc2c(N3CCOCC3)c(=O)c2=O)CC1)c1ccccc1 (stereo not drawn) | 9.1% (inactive) |
| O=C1Nc2c(Br)cc(Br)cc2C1(O)N1CCOCC1 (stereo not drawn) | 60.2% (active) |
| CCOC(=O)C(=O)Nc1nc(-c2ccccc2)c(CC)s1 | 16.8% (inactive) |
| NN=C(NN=Cc1ccccc1)c1ccccc1 | 49.4% (active) |
| Cn1c2ccccc2n2c(=O)c(=O)n(CC(=O)c3ccc(F)cc3)nc12 | -7.8% (inactive) |
| CC(=O)N1CCN(S(=O)(=O)c2cccc(C(=O)NC3CCC(C)CC3)c2)CC1 (stereo not drawn) | 43.9% (active) |
| CN(CC(=O)Nc1ccccc1Cl)C(=O)c1ccccc1SCC(=O)N1CCCC1 | 3.2% (inactive) |
| Cc1ccc(N2C(=O)CN=C2Nc2nc(C)cc(C)n2)cc1 | 31.7% (inactive) |
| Cc1cccc(N2CC(C(=O)Nc3ccccc3N3CCCC3)CC2=O)c1C (stereo not drawn) | 14.3% (inactive) |
| C/C(=N\NC(=O)CCn1nc(C)cc1C)C(C)(C)C | 13.5% (inactive) |
| CN1CCN(CC(=O)C23CC4CC(CC(C4)C2)C3)CC1 | 8% (inactive) |
| Cc1ccc(N=Nc2c(C)[nH]n(-c3ccccc3)c2=O)cc1 | 35.1% (active) |
| COc1ccc(CNC(=O)CN(C(=O)c2csnn2)c2cnc3ccccc3c2)cc1 | -222% (inactive) |
